High-throughput results as filed in PubChem BioAssay.
An excerpt weighted towards active compounds, which were near 3.2% of everything screened.
GLP1R ag: qHTS of GLP-1 Receptor Agonists; Potency, µM (top dose mostly 45.6 µM), inactives show top-dose activation, actives largely listed as activators; HEK293 GLP-1R CRE-luciferase, luminescence, 4-6 h; cells express a hypersensitive GLP-1R form; actives 0.007% (n = 380,000); AID 624172, 2012; also: % of control where 0% means no effect
GLP1R inv ag: qHTS of GLP-1 Receptor Inverse Agonists (Inhibition Mode); Glucagon-like peptide 1 receptor (Homo sapiens), P43220; Potency, µM (highest dose often 38.3 µM), for inactives: at the top dose activity change, negative = inhibition, actives largely listed as inhibitors; actives 1.6% (n = 410,000); HEK293 GLP-1R CRE-luciferase, luminescence, 24 h; GLP-1R form is constitutively active; also: % is scaled to controls: 0 for no effect and ±100 for the full control effect; nearly all actives have a fitted effect of over 55% in size
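Using stably transfected HEK293 (constitutively active GLP-1R, cAMP-luciferase reporter), compounds were incubated 24 hr and luciferase measured by luminescence.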
GLP1R cytotox: qHTS of GLP-1 Receptor Inverse Agonists: Cytotox Screen. HEK293 cAMP-luciferase reporter cells, luminescence, 24 h. Potency, µM (highest dose often 38.3 µM), for the others: at the top dose activity change, negative = inhibition, usual class: inhibitors. actives 0.13% (n = 410,000). AID 624418, 2012;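 also: loss of luciferase light is scored as toxicity; % is scaled to controls: 0 for no effect and ±100 for the full control effect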
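Quantitative HTS format, 1536 wells, 200 cells/uL seeded. Compounds: 23 nL, 24 h, 37 °C. Detection: luciferase reagent, luminescence at 12 min RT; decreased signal taken as cytotoxic.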
ClpP mod: qHTS Assay for Activators of ClpP; AID 651965, 2013; actives 1.9% (n = 340,000); Potency, µM (doses to about 57.5 µM), without a hit: top-dose activity change, negative = active; ATP-dependent Clp protease proteolytic subunit (Bacillus subtilis (strain 168)), P80244; purified B. subtilis ClpP, FRET peptide cleavage, 20 min; active = well fitted falling curve with a large enough effect; inconclusive = small, poorly fitted or top-dose-only effect; inactive = no such curve, though single readings can be large or run the other way; also: the source files actives as falling curves though it sought activators and does not explain the sign; nearly all actives have a fitted effect of over 65% in size
Target sequence (P80244 whole entry, looked up): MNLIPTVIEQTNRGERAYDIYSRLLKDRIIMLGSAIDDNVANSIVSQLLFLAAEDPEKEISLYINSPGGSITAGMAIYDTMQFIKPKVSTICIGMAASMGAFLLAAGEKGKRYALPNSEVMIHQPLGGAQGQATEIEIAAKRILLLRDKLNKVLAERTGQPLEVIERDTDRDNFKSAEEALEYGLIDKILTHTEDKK
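Buffer: 100 mM Tris/HCl pH8, 100 mM KCl, 0.05% low protease BSA, 2.5% glycerol, 0.01% Tween-20. ClpP 10 microg/mL final; 20 min RT; delta FRET normalized to ADEP and DMSO controls.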
An asterisk follows results filed as active; ? = inconclusive; . = no result given; [ ] = remark or other dose. Unless noted, calls follow the shape of the dose curve; as a rule, active = well fitted curve in the direction sought with a large enough effect; inconclusive = small, poorly fitted or top-dose-only effect, or another doubt; inactive = no such curve, though single readings can be large; an effect the other way counts as inactive or inconclusive. Potency is read from the fitted curve at half-maximal effect.

SMILES	GLP1R ag	GLP1R inv ag	GLP1R cytotox	ClpP mod
Cc1ccc(C(=O)OCC(=O)Nc2ccccc2C(F)(F)F)cc1S(=O)(=O)N1CCCCC1	16%	10µM*	-4%	-3%
O=C1CCC[C@@H]2C[C@@]3(C[C@@H]4CCN1[C@H]24)Nc1ccccc1NC3=NC1CCCCC1	.	.	.	1%
COc1ccc(CN(C(=O)c2ccco2)C2CCS(=O)(=O)C2)cc1 (centres undefined)	10%	-11%	-16%	28µM*
CN(C)c1ccc(C2C=C(c3ccccc3)Nc3nnnn32)cc1 (centres undefined)	.	12%	87%	-9%
NNc1ncnc2c1cnn2-c1ccccc1	13%	10µM*	?	-10%
COc1ccc(-c2noc(CSc3nc4ccccc4c(=O)n3-c3ccccc3)n2)cc1OC	1%	5%	-4%	-5%
CCN1CCN(c2oc(-c3ccc(OC)cc3)nc2C#N)CC1	-3%	-21%	-7%	3.2µM*
Cc1ccccc1CNC(=O)c1ccccc1N	2%	-12%	-9%	10µM*
S=C1NC2=C(CCC/C2=C\c2ccccc2)C(c2ccccc2)N1 (centres undefined)	2%	3%	-23%	2%
CCCCNC(=O)/C(C#N)=C/c1ccc2c(c1)OCCO2	-2%	11%	16%	25µM*
O=C(c1cccc(Cl)c1)N1CCC(N2CCC(C(=O)N3CCOCC3)CC2)CC1	0%	6%	-3%	.
COc1ccc(-c2coc3c2c(C)cc2oc(=O)c(CC(=O)O)c(C)c23)cc1	.	?	-1%	-10%
COC(=O)c1ccccc1NC(=O)Cn1nc(C(F)(F)F)c2c1CCCC2	.	11µM*	1%	-23%
Cc1cc(-c2nc3ncccc3o2)ccc1NC(=O)c1ccc(Br)cc1	0%	-7%	-1%	-15%
Cc1nc(SCC(=O)NC(C)(C#N)C2CC2)c2c(-c3cccs3)csc2n1 (centres undefined)	3%	6.3µM*	-19%	-1%
O=C(Nc1cnn(Cc2ccc(F)cc2)c1)c1cnccn1	-16%	31%	2%	-2%
CCN(CC(=O)Nc1c(F)cccc1F)C(=O)c1cc(-c2cccs2)nn1-c1ccccc1	-17%	10µM*	?	-2%
CCOc1ccc(N(Cc2ccccc2)C(=O)c2nc(SC)ncc2Cl)cc1	.	?	2%	-3%
Cc1cc(-c2ccc(S(=O)(=O)Nc3ccc(Cl)cc3C)cc2)on1	.	?	-30%	-1%
CC1CCC(NC(=O)c2ccc3c(c2)N(Cc2cccc(F)c2)C(=O)c2ccccc2S3)CC1 (centres undefined)	.	?	0%	-4%
CCOC(=O)CCc1c(C)nc2cc(-c3ccc(F)cc3)[nH]n2c1=O	9%	7%	-9%	25µM*
CCCCCC(=O)Nc1cccc(S(=O)(=O)NC2=NCCC2)c1	-3%	14%	4%	35µM*
Cc1ncoc1C(=O)N1CCc2c([nH]c3ccccc23)C1c1ccccc1F (centres undefined)	13%	-23%[7.66 µM]	1%[7.66 µM]	.
CCNC(=O)Cn1c(-c2cccs2)cc2ccccc21	.	-5%	16%	28µM*
COc1ccc(F)cc1C(=O)C1CCCN(Cc2cn(C)c3ccccc23)C1 (centres undefined)	6%	3.5µM*	?	.
SMILES	GLP1R ag	GLP1R inv ag	GLP1R cytotox	ClpP mod
N#Cc1ccc(CSc2nnc(-c3c[nH]c4ccccc34)n2-c2ccccc2)cc1	7%	6.3µM*	-28%	.
CCOc1cc(/C=C2\CN(C)C/C(=C\c3ccc(O)c(OCC)c3)C2=O)ccc1O	-6%	?	?	-2%
CCOc1ccc(C(=O)NCC(c2ccc3c(c2)OCO3)N2CCN(c3ccc(F)cc3)CC2)cc1 (centres undefined)	.	4%	6%	-15%
N=c1c2c(-c3ccccc3)c(-c3ccccc3)n(Cc3ccco3)c2ncn1Cc1ccco1	-19%	8.9µM*	?	3%
COc1cc(NS(=O)(=O)c2cc(Br)cc3c2N(C(=O)C2CC2)CC3)cc(OC)c1	.	?	-26%	0%
CCC(C(=O)NCc1ccco1)N(C(=O)CNS(=O)(=O)c1ccccc1)C1CCCCC1 (centres undefined)	-4%	11%	-30%	0%
CN(C)CC#CCOC(c1ccccc1)c1ccccc1	-3%	?	0%	0%
CCCCNC(=O)c1c(CSc2ccc(Cl)cc2)noc1C(=O)NCc1ccccc1	7%	?	-1%	-1%
Cc1cc2n(n1)C(c1cccs1)Nc1ccccc1-2 (centres undefined)	5%	6%	-8%	20µM*
O=C1CC(c2ccccc2C(F)(F)F)c2c(c3ccccc3[nH]c2=O)O1 (centres undefined)	1%	19%	4%	4%
Cc1nc2ccc(NC(=S)N3CCCC3)cc2nc1C	-2%	5%	7%	-6%
CCCC(CCC)C(=O)NC1CC(=O)N(c2ccc3c(c2)OCCO3)C1 (centres undefined)	1%	2%	2%	-1%
